# Experimental data as given in PubChem BioAssay AID588397 (National Center for Advancing Translational Sciences (NCATS), 2011).
# Where “and” joins values, the source holds several entries; their conditions need not be identical. Equal entries are not always repeated. Hit rate of the full screen: of about 1,300 compounds, about 1,000 (77%) were called active. Roughly 7% stayed inconclusive and do not appear here. The set was probably picked from earlier hits. Some of the results follow. Unmarked numbers belong to inactive results. The call rests on the fitted dose curve; in most records, active means well fitted inhibition curve with a large enough effect; inconclusive means small, poorly fitted or top-dose-only effect; inactive means no such curve, though single readings can be large or run the other way.
# Test: qHTS of small molecules that selectively kill Giardia lamblia: Hit Validation.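 Further: viability measured as ATP content by luminescence so killing lowers signal; trophozoites exposed to compounds for 48 h anaerobically at 37 °C; nearly all actives have a fitted effect of over 65% in size.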
# Conditions: Giardia lamblia trophozoite viability, dose-response; series mostly up to 38.3 µM; activity change, negative = killing: at the top concentration
# Outline: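 Media and compound were dispensed first, then trophozoites at 100 cells/well; plates sat 48 hrs at 37 deg C without oxygen before ATP luminescence reagent was added and read after 15-30 min at room temperature.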
# On the % scale 0 is the no-effect control and ±100 the full control effect; potency means the concentration at half of the fitted maximal effect.
SMILES,"activity change, negative = killing",Potency
O=[N+]([O-])c1ccc(/C=[N+](\[O-])CCO)o1,–,1.16 µM (active)
Cc1ncc([N+](=O)[O-])n1CCO,–,4.1 µM (active) and 4.6 µM (active)
O=C(CSc1ccsc1[N+](=O)[O-])NCCc1ccc(Cl)cc1,–,1.3 µM (active)
O=C1S/C(=C\c2ccc(O)c([N+](=O)[O-])c2)C(=O)N1Cc1cccc([N+](=O)[O-])c1,–,0.818 µM (active)
O=C(Nc1ccc2oc(-c3ccccc3F)nc2c1)c1ccc([N+](=O)[O-])o1,–,0.818 µM (active)
Cn1c(CNC(=O)c2ccccc2F)cc2ccccc21,11%,–
CC(NC(=O)c1ccccc1F)c1nnc(SCC(=O)NC2CCCC2)n1C (stereo not drawn),-17%,–
COc1ccc(C(=O)Nc2ccc3[nH]ccc3c2)cc1,–,0.41 µM (active)
CC(=O)c1ccc(NC(=O)c2ccc([N+](=O)[O-])o2)cc1,–,0.818 µM (active)
C(=NN1CCCCCC1)c1ccc2ccccc2n1,–,1.03 µM (active)
CC1=C(C(=O)Nc2ccc(CC(=O)NCc3ccc(OC(C)C)cc3)cc2)SCCO1,–,4.1 µM (active)
O=C(c1ccc([N+](=O)[O-])o1)N1CCOCC1,–,1.83 µM (active)
O=[N+]([O-])c1cnc2ccccn12,–,2.05 µM (active)
COc1ccccc1NCCC(=O)OCC(=O)NC1CCCCCC1,-3.6%,–
O=C(COc1cccnc1[N+](=O)[O-])N1CCc2ccccc21,–,4.1 µM (active)
CN(CCc1ccccc1)C(=O)c1cccc(NC(=O)Cc2cccc(NC(=O)C3CCN(C(=O)C4CCCC4)CC3)c2)c1,-1.44%,–
CC(=O)c1c(COC(=O)c2ccc(F)cc2)nc2ccccc2[n+]1[O-],–,6.5 µM (active)
O=C(NCc1ccccc1CN1CCCC1)c1cccc(S(=O)(=O)N2CCCC2)c1,-31%,–
O=S(=O)(Nc1cc(Sc2cccc3cccnc23)c(O)c2ccccc12)c1ccc(F)cc1,–,11.6 µM (active)
O=C(Nc1nccs1)c1cc([N+](=O)[O-])ccc1Cl,–,2.59 µM (active)

SMILES,"activity change, negative = killing",Potency
COc1ccc(-c2ncn(CCC#N)c2[N+](=O)[O-])cc1,–,0.206 µM (active)
NS(=O)(=O)c1ccc(Nc2ncccc2[N+](=O)[O-])cc1,–,0.41 µM (active)
O=C(COc1cccnc1[N+](=O)[O-])Nc1c(Cl)cccc1Cl,–,3.26 µM (active)
Cc1cnc([N+](=O)[O-])n1CCOC(=O)NC(=O)c1ccc(F)cc1,–,1.16 µM (active)
CCCSc1ccc2nc(NC(=O)OC)[nH]c2c1,–,0.516 µM (active)
Cc1cc(C(=O)COc2cccnc2[N+](=O)[O-])c(C)n1Cc1ccco1,–,0.65 µM (active)
Cc1ncc([N+](=O)[O-])n1CCOC(=O)c1ccccc1,–,1.03 µM (active)
Cc1cc2ccccn2c1C(=O)c1ccc([N+](=O)[O-])cc1[N+](=O)[O-],–,4.6 µM (active)
COc1ccc2nc(C)cc(N/N=C/c3cccc(OC)c3O)c2c1,–,0.918 µM (active)
CCOC(=O)N/N=C\c1ccc([N+](=O)[O-])o1,–,1.3 µM (active)
NCCCn1c(C(=O)c2ccc(Cl)cc2)c2ccc(C(F)(F)F)cc2[n+]1[O-],–,0.41 µM (active)
Cc1ccc(N2CC(C(=O)Nc3ncc([N+](=O)[O-])s3)CC2=O)cc1 (stereo not drawn),–,0.365 µM (active)
Cc1ccc(C)c(-c2nnc(NC(=O)c3ccc([N+](=O)[O-])o3)o2)c1,–,0.516 µM (active)
COc1ccc(CNC(=O)CN2C(=O)COc3ccc(S(=O)(=O)N4CCCCC4)cc32)cc1,-19.2%,–
Cc1nn(-c2nc3ccccc3[nH]2)c(=O)c2ccccc12,–,0.23 µM (active)
O=[N+]([O-])c1[nH]cnc1/C=C/c1ccccc1,–,1.83 µM (active)
Cc1nc2c(ccc3nc(NC(=O)c4ccc5c(c4)OCCO5)sc32)s1,–,3.26 µM (active) and 3.65 µM (active)
CCCC(=O)N1CCN(c2ccc(NC(=O)c3ccc([N+](=O)[O-])o3)cc2)CC1,–,0.729 µM (active)
CC(CSc1nnnn1-c1ccccc1)Cn1c(N2CCCC2)nc2c1c(=O)[nH]c(=O)n2C (stereo not drawn),–,0.183 µM (active)
CC(C)Cn1c(=S)[nH]c2cc(C(=O)NCc3ccccc3F)ccc2c1=O,2.52%,–

SMILES,"activity change, negative = killing",Potency
O=C(COc1cccnc1[N+](=O)[O-])Nc1ccc2c(c1)OC(F)(F)O2,–,5.79 µM (active)
COc1ccc2cc(-c3cc(C(=O)OCC(=O)Nc4c(C)n(C)n(-c5ccccc5)c4=O)c4ccccc4n3)ccc2c1,–,0.41 µM (active)
O=[N+]([O-])c1ccc(COn2nnc3ccccc32)cc1,–,1.63 µM (active)
COc1ccc2oc(C(=O)OC(C)C(=O)NCc3ccccc3)c(C)c2c1 (stereo not drawn),-21.9%,–
CN(C)c1cc(NC(=O)CNC(C)(C)CC(C)(C)C)c2ccccc2n1,–,1.03 µM (active)
CC1CCCCC1NC(=O)COc1cccnc1[N+](=O)[O-] (stereo not drawn),–,2.31 µM (active)
NC(=O)c1ccsc1NC(=O)c1ccc(N2CCCC2=O)cc1,–,2.59 µM (active)
O=C(Nc1nc(-c2cccs2)cs1)c1ccc([N+](=O)[O-])o1,–,0.65 µM (active)
Cc1cc([N+](=O)[O-])nn1Cc1ccc(F)cc1,–,2.9 µM (active)
CC1CCCN(C(=O)c2ccc([N+](=O)[O-])o2)C1 (stereo not drawn),–,5.16 µM (active)
O=C(Nc1cccc2ncccc12)c1ccc([N+](=O)[O-])o1,–,0.918 µM (active)
Brc1ccc(CNc2nc3ccccc3n2CCN2CCCCC2)cc1,–,0.516 µM (active)
O=[N+]([O-])c1nn(-c2ccccc2)n(O)c1=NCCc1ccccc1,–,3.26 µM (active)
COc1ccc(-n2nc([N+](=O)[O-])c(=NCCc3ccc(OC)c(OC)c3)n2O)cc1,–,1.16 µM (active)
S=c1[nH]nc2ccccn12,-16.5%,–
Cc1cnc([N+](=O)[O-])n1CCOC(=O)NC(=O)c1ccccc1,–,0.918 µM (active)
COc1ccc(OCc2cc(C(=O)N(C)Cc3cc(C4CC4)n[nH]3)no2)c(Cl)c1,-16.1%,–
O=c1c([N+](=O)[O-])cc(C(F)(F)F)cn1Cc1c(Cl)cccc1Cl,–,1.3 µM (active)
